For eight molecules, growth results are on record in PubChem BioAssay (NCI).

Among the test systems are HCT-15 colon; HT29 colon; SNB-75 CNS; SNB-19 CNS; U251 CNS; PC-3 prostate; SK-MEL-5 melanoma; UACC-62 melanoma; LOX IMVI melanoma; SK-MEL-28 melanoma; SK-MEL-2 melanoma; EKVX NSCLC; SN12C renal; UO-31 renal; TK-10 renal; ACHN renal; CAKI-1 renal; CCRF-CEM leukemia; MOLT-4 leukemia; A498 renal.
What all share (experiment): NCI-60 one-dose screen, 48 h (100 = growth as untreated, 0 = no growth, -100 = all killed)
Holding throughout (details): 10 µM unless noted

This is part of a sample that, as a whole, favours compounds with a hit. Of some 83,000 tested, about 20% had one in any assay.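 Compound tested at a single concentration for 48 hours in 96-well plates; a percent growth value below 10 was scored as active.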 Values without a mark were called inactive. The source made the active and inactive calls.

Take `COC(=O)[C@H](C)NC(=O)NC(=O)NC(=O)CI`: the growth is 51.4% with HCT-15 colon; 67.2% in the experiment with HT29 colon; 112% in the experiment with SNB-75 CNS; 108% with SNB-19 CNS; 96.9% in the experiment on U251 CNS; 86.7% in the experiment on PC-3 prostate. Moreover, the growth in the experiment on SK-MEL-5 melanoma is 99.5%; with UACC-62 melanoma, 41.2%; with LOX IMVI melanoma, -66.2% (active); in the experiment on SK-MEL-28 melanoma, 48%; with SK-MEL-2 melanoma, 87.7%; with EKVX NSCLC, 107%. Moreover, the growth in the experiment with SN12C renal is 47.1%; in the experiment with UO-31 renal it was 78.3%; with TK-10 renal, 70.6%; with ACHN renal, 76.7%; in the experiment with CAKI-1 renal, -61.3% (active); in the experiment on CCRF-CEM leukemia, -55.5% (active). Also, the growth with MOLT-4 leukemia is -31.7% (active).
As for `CC[C@H](C)C(=O)O[C@H]1CCC=C2C=C[C@H](C)[C@H](CC[C@@H]3CC=CC(=O)O3)[C@H]21`, the growth in the experiment on HCT-15 colon is 85.7%; in the experiment with HT29 colon, 67.7%; in the experiment on SNB-75 CNS, 68.9%; with SNB-19 CNS, 83.5%; with U251 CNS it was 88.1%; in the experiment with PC-3 prostate it was 61.6%. For the same molecule, the growth in the experiment with SK-MEL-5 melanoma is 77%; in the experiment on UACC-62 melanoma, 82.3%; in the experiment on LOX IMVI melanoma it was 53.3%; in the experiment on SK-MEL-28 melanoma, 94.8%; in the experiment on SK-MEL-2 melanoma it was 81.7%; with EKVX NSCLC it was 110%. Besides, the growth with SN12C renal was 67.7%; in the experiment on UO-31 renal, 71.8%; with TK-10 renal, 105%; in the experiment on ACHN renal, 86.9%; in the experiment on A498 renal it was 97%; with CCRF-CEM leukemia, 6.89% (active). In addition, in the experiment with MOLT-4 leukemia, the growth was 45.6%.
As for `CCN(CC)CCNC(=O)c1cn2ncnc(Oc3ccc(NC(=O)Nc4ccc(Cl)c(C(F)(F)F)c4)cc3)c2c1C`, the growth in the experiment on HCT-15 colon was -65.2% (active); in the experiment with HT29 colon, -68.2% (active); with SNB-75 CNS, -27% (active); in the experiment on SNB-19 CNS, -83.4% (active); in the experiment on U251 CNS, -78% (active); in the experiment with PC-3 prostate it was -79.2% (active). The growth in the experiment with SK-MEL-5 melanoma was -99% (active); in the experiment with UACC-62 melanoma, -81.2% (active); in the experiment on LOX IMVI melanoma, -98.8% (active); in the experiment with SK-MEL-28 melanoma it was -89.9% (active); in the experiment on SK-MEL-2 melanoma it was -51.7% (active); in the experiment with EKVX NSCLC, -47.7% (active). In addition, the growth in the experiment with SN12C renal is -92.5% (active); in the experiment on UO-31 renal, -92% (active); in the experiment with TK-10 renal, -66% (active); in the experiment on ACHN renal, -55.2% (active); in the experiment with CAKI-1 renal, -58.9% (active); in the experiment with CCRF-CEM leukemia it was -8.36% (active). In addition, the growth in the experiment with MOLT-4 leukemia was -45% (active).
`O=S(=O)(Nc1ccc(-c2nc(-c3cccc(OCCN4CCOCC4)c3)c(-c3ccnc(Br)c3)[nH]2)cc1)c1ccccc1`: the growth in the experiment with HCT-15 colon is 8.1% (active); in the experiment on HT29 colon, 2.67% (active); in the experiment with SNB-75 CNS it was 6.55% (active); with SNB-19 CNS it was 48.2%; in the experiment with U251 CNS, 35.2%; in the experiment on PC-3 prostate it was 15.9%. Also, the growth in the experiment on SK-MEL-5 melanoma was 37.5%; in the experiment on UACC-62 melanoma, 28.7%; with LOX IMVI melanoma, 3.47% (active); with SK-MEL-28 melanoma it was 38.7%; in the experiment with SK-MEL-2 melanoma, 24.8%; in the experiment with EKVX NSCLC it was 50.2%. Besides, the growth is 51.5% in the experiment on SN12C renal; 20.5% in the experiment on UO-31 renal; 48.2% in the experiment on TK-10 renal; 27.1% in the experiment on ACHN renal; 53% in the experiment with A498 renal; 15.1% with CCRF-CEM leukemia. The growth in the experiment with MOLT-4 leukemia is 8.11% (active).
With `COc1ccc(C2NC(=O)C(C#N)c3c2sc2c(F)cccc32)c(OC)c1` (configuration not stated), the growth is 36.3% in the experiment with HCT-15 colon; 66.1% in the experiment on HT29 colon; -5.26% (active) in the experiment with SNB-75 CNS; 44.2% in the experiment on SNB-19 CNS; 39.3% with U251 CNS; 56.8% in the experiment on PC-3 prostate. Also, the growth in the experiment on SK-MEL-5 melanoma was 81.8%; with UACC-62 melanoma, 42.3%; in the experiment on LOX IMVI melanoma, 39.7%; in the experiment with SK-MEL-28 melanoma, 55.1%; with SK-MEL-2 melanoma, 65.1%; with EKVX NSCLC, 79.8%. In addition, the growth was 73.8% in the experiment on SN12C renal; 90.1% in the experiment with TK-10 renal; 37.5% in the experiment with ACHN renal; 21.4% with CAKI-1 renal; 25.2% in the experiment on A498 renal; 71.9% in the experiment on CCRF-CEM leukemia. The growth in the experiment with MOLT-4 leukemia was 71.4%.
With `Cc1ccc(/C=C2\Oc3ccc(O)c(O)c3C2=O)cc1`, the growth was 9.23% (active) with HCT-15 colon; 87.8% in the experiment on HT29 colon; 32.5% with SNB-75 CNS; 37.9% with SNB-19 CNS; 20.2% with U251 CNS; 43.3% with PC-3 prostate. Besides, the growth with SK-MEL-5 melanoma is 47.3%; in the experiment with UACC-62 melanoma, 45.3%; with LOX IMVI melanoma it was 16.9%; in the experiment with SK-MEL-28 melanoma, 53.6%; in the experiment on SK-MEL-2 melanoma it was 87.6%; with EKVX NSCLC, 19.7%. The growth with SN12C renal is 62.8%; in the experiment on UO-31 renal, 13.5%; with TK-10 renal, 98%; with ACHN renal, 29.1%; with A498 renal, 70.2%; in the experiment on CCRF-CEM leukemia it was 15.6%. Moreover, the growth in the experiment on MOLT-4 leukemia was 29.6%.
Take `COc1ccc(C2CC(c3ccc(Nc4ccnc5cc(Cl)ccc45)cc3)=NN2C=O)cc1` (configuration not stated): the growth with HCT-15 colon was 23.6%; with HT29 colon, 33.2%; with SNB-75 CNS it was 77.1%; with SNB-19 CNS, 81.5%; with U251 CNS, 63.4%; in the experiment on PC-3 prostate, 72.3%. In addition, the growth with SK-MEL-5 melanoma was 41.2%; in the experiment with UACC-62 melanoma, 54.5%; in the experiment with LOX IMVI melanoma it was 20%; in the experiment on SK-MEL-28 melanoma it was 74.9%; with SK-MEL-2 melanoma, 92.5%; in the experiment on EKVX NSCLC it was 68.2%. Moreover, the growth was 64.4% in the experiment on SN12C renal; 43.2% with UO-31 renal; 91.2% in the experiment on TK-10 renal; 48.5% with ACHN renal; 101% in the experiment with A498 renal; 14% in the experiment with CCRF-CEM leukemia. Also, in the experiment on MOLT-4 leukemia, the growth is 25.8%.
Regarding `CCCC1CCC(O)(C(C)(O)C(=O)NC2C(=O)N3NCCCC3C(=O)N(O)C(C)C(=O)N3NCCCC3C(=O)N3NCC(O)CC3C(=O)NC(C)C(=O)OC2C(C)C)OC1CC` (configuration not stated), the growth in the experiment on HCT-15 colon is -64.1% (active); in the experiment on HT29 colon it was -55.6% (active); in the experiment on SNB-75 CNS, -83% (active); in the experiment with SNB-19 CNS, -81.5% (active); with U251 CNS, -74.2% (active); with PC-3 prostate, -86% (active). The growth is -97.3% (active) with SK-MEL-5 melanoma; -71.8% (active) with UACC-62 melanoma; -72.9% (active) in the experiment with LOX IMVI melanoma; -99.3% (active) in the experiment with SK-MEL-28 melanoma; -43.7% (active) in the experiment on SK-MEL-2 melanoma; -63.4% (active) in the experiment with EKVX NSCLC. Besides, the growth in the experiment with SN12C renal is -67.9% (active); in the experiment with UO-31 renal, 0.226% (active); in the experiment on TK-10 renal, -85.3% (active); in the experiment with ACHN renal it was -68.1% (active); in the experiment with A498 renal it was -95.5% (active); in the experiment with CCRF-CEM leukemia it was -84.5% (active). In addition, the growth in the experiment on MOLT-4 leukemia was -82.7% (active).
